Laboratory results taken from PubChem BioAssay (NCI).
This is part of a sample that, as a whole, favours compounds with a hit. Of some 83,000 tested, about 20% had one in any assay.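 The endpoint reported here, percent growth, reads 100 for growth as untreated, 0 for no net growth and -100 for all cells dead.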 The source made the active and inactive calls. How the source made its calls: active means growth percent below 10; inactive means the rest.

Columns and labels:
Experiment in all cases: NCI-60 one-dose screen, 48 h (100 = growth as untreated, 0 = no growth, -100 = all killed)
Details in all cases: 10 µM unless noted
HCT-15 colon = test system: HCT-15 colon
HT29 colon = test system: HT29 colon
SNB-75 CNS = test system: SNB-75 CNS
SNB-19 CNS = test system: SNB-19 CNS
PC-3 prostate = test system: PC-3 prostate
SK-MEL-5 melanoma = test system: SK-MEL-5 melanoma
UACC-62 melanoma = test system: UACC-62 melanoma
LOX IMVI melanoma = test system: LOX IMVI melanoma
SK-MEL-28 melanoma = test system: SK-MEL-28 melanoma
U251 CNS = test system: U251 CNS

Measured: growth

FC(F)(F)c1cc(CNc2ncc(Br)c(Cl)n2)cc(C(F)(F)F)c1
inactive: HCT-15 colon 97.7% | HT29 colon 106% | SNB-75 CNS 95.4% | SNB-19 CNS 112% | PC-3 prostate 92.2% | SK-MEL-5 melanoma 97.3% | UACC-62 melanoma 103% | LOX IMVI melanoma 90.5% | SK-MEL-28 melanoma 102%

CCOC(=O)c1sc(NC(=O)CN2CCC(Cc3ccccc3)CC2)nc1C
inactive: HCT-15 colon 92.9% | HT29 colon 79.8% | SNB-75 CNS 109% | SNB-19 CNS 104% | PC-3 prostate 93.1% | UACC-62 melanoma 114% | LOX IMVI melanoma 96.7% | SK-MEL-28 melanoma 110%

C(=C\c1ccccc1)/CN1CCN(C(c2ccccc2)c2ccccc2)CC1
inactive: HCT-15 colon 80.9% | HT29 colon 83.1% | SNB-75 CNS 85.4% | SNB-19 CNS 96.3% | PC-3 prostate 77.5% | SK-MEL-5 melanoma 95.5% | UACC-62 melanoma 96.9% | LOX IMVI melanoma 99.7% | SK-MEL-28 melanoma 91.9%

COC(=O)[C@H]1CCCN1C(=O)[C@H]1CCCN1C(=O)[C@@H](Cc1c[nH]c2ccccc12)NC(=S)Nc1cc(C(F)(F)F)cc(C(F)(F)F)c1
inactive: HCT-15 colon 55.5% | HT29 colon 39% | SNB-75 CNS 40.3% | SNB-19 CNS 36.8% | PC-3 prostate 34% | UACC-62 melanoma 58.7% | LOX IMVI melanoma 44.2% | SK-MEL-28 melanoma 53%

CC1(C)N=C(N)N=C(N)N1c1cccc(/C=C/C=C/c2cccc([N+](=O)[O-])c2)c1
inactive: HCT-15 colon 88.7% | HT29 colon 11.5% | SNB-75 CNS 58.3% | SNB-19 CNS 51.6% | SK-MEL-5 melanoma 68.3% | UACC-62 melanoma 47.3% | LOX IMVI melanoma 33.7% | SK-MEL-28 melanoma 65.6%
active: PC-3 prostate 2.12%

Cc1nn(-c2ccccc2)c2nc3nc4c(c(N)c3c(-c3ccc(Cl)cc3)c12)CCC4
inactive: HCT-15 colon 76.5% | HT29 colon 55.2% | SNB-75 CNS 86.2% | SNB-19 CNS 111% | PC-3 prostate 88.2% | SK-MEL-5 melanoma 99.4% | UACC-62 melanoma 102% | LOX IMVI melanoma 62.5% | SK-MEL-28 melanoma 96.9%

N#Cc1ccc(C(F)(F)F)nc1N1CCC(C(=O)Nc2ccc(Cl)cc2)CC1
inactive: HCT-15 colon 43.9% | HT29 colon 51.5% | SNB-75 CNS 105% | U251 CNS 65.3% | PC-3 prostate 51% | UACC-62 melanoma 84.8% | LOX IMVI melanoma 43.7%

CC(C)(C)[Si](C)(C)OC1[C@@H](CNC(=O)NC(=O)CCl)O[C@@H](n2cnc3c(N)ncnc32)[C@H]1O[Si](C)(C)C(C)(C)C (some centres not stated)
inactive: SNB-75 CNS 50% | SK-MEL-5 melanoma 90.6%
active: HCT-15 colon -72.8% | HT29 colon -74.7% | U251 CNS -81% | PC-3 prostate -83% | UACC-62 melanoma -75% | LOX IMVI melanoma -91.3% | SK-MEL-28 melanoma -14.4%

COc1ccc2c(c1)c(=O)oc1c(C)c(OCC(C)=O)ccc12
inactive: HCT-15 colon 86.7% | HT29 colon 103% | SNB-19 CNS 101% | U251 CNS 90% | PC-3 prostate 83.3% | SK-MEL-5 melanoma 103% | UACC-62 melanoma 64.3% | LOX IMVI melanoma 94.7% | SK-MEL-28 melanoma 106%

CNc1ccc(Br)cc1-c1n[nH]c(=O)[nH]c1=O
inactive: HCT-15 colon 102% | HT29 colon 112% | SNB-75 CNS 77.4% | U251 CNS 96.2% | PC-3 prostate 99.5% | UACC-62 melanoma 105% | LOX IMVI melanoma 98.6% | SK-MEL-28 melanoma 107%

O=c1nc(NO)[nH]c(=O)n1Cc1ccccc1
inactive: HCT-15 colon 101% | HT29 colon 103% | SNB-75 CNS 92.8% | U251 CNS 99.7% | PC-3 prostate 98.1% | UACC-62 melanoma 105% | LOX IMVI melanoma 103% | SK-MEL-28 melanoma 107%

Nc1c(Br)cc(Br)cc1-c1n[nH]c(=O)[nH]c1=O
inactive: HCT-15 colon 98.1% | HT29 colon 99.7% | SNB-75 CNS 85.5% | U251 CNS 100% | PC-3 prostate 99% | UACC-62 melanoma 106% | LOX IMVI melanoma 96.1% | SK-MEL-28 melanoma 110%

CC(C)(C)[Si](C)(C)OC1[C@@H](O[Si](C)(C)C(C)(C)C)[C@@H](CNC(=O)NC(=O)C(F)(F)F)O[C@H]1n1cnc2c(NC(=O)Nc3ccccc3)ncnc21 (some centres not stated)
active: PC-3 prostate -35.5%
inactive: HCT-15 colon 69.7% | HT29 colon 21.3% | SNB-75 CNS 72.8% | U251 CNS 78.6% | UACC-62 melanoma 84.3% | LOX IMVI melanoma 56.2% | SK-MEL-28 melanoma 97.9%

CN([N-]C(=O)CC(=O)[N-]N(C)C(=S)c1ccccc1)C(=S)c1ccccc1.[Cu+2]
active: HCT-15 colon 2.52% | HT29 colon -77.8% | SNB-19 CNS -96.1% | U251 CNS -99% | PC-3 prostate -53% | SK-MEL-5 melanoma -94.6% | UACC-62 melanoma -92.4% | LOX IMVI melanoma -93.1% | SK-MEL-28 melanoma -94.7%

Clc1ccc(C2=Nc3cccc4cccc(c34)N2)cc1Cl
inactive: HCT-15 colon 70.2% | HT29 colon 101% | SNB-19 CNS 70.3% | U251 CNS 104% | PC-3 prostate 65.8% | SK-MEL-5 melanoma 91.6% | UACC-62 melanoma 109% | LOX IMVI melanoma 84% | SK-MEL-28 melanoma 104%

COC(=O)C1C2CC3c4[nH]c5cc(OC)ccc5c4CCN3CC2CC(OC2CCCCO2)C1OC (configuration not stated)
inactive: HCT-15 colon 99.8% | HT29 colon 94.4% | SNB-75 CNS 84.4% | U251 CNS 97% | PC-3 prostate 87.1% | UACC-62 melanoma 99.3% | LOX IMVI melanoma 95.4% | SK-MEL-28 melanoma 101%

O=C1c2ccccc2-c2cn(Cc3ccccc3)c3cccc(c23)C1c1cccnc1 (configuration not stated)
inactive: HCT-15 colon 31.2% | SNB-19 CNS 54% | U251 CNS 25% | PC-3 prostate 55.4% | SK-MEL-5 melanoma 21.7% | UACC-62 melanoma 47.3% | LOX IMVI melanoma 57.4% | SK-MEL-28 melanoma 53.9%
active: HT29 colon 4.25%

COC(=O)c1c2c(c(C)[n+]([O-])c1C)C(=O)C(NCc1ccc(O)cc1)=CC2=O
active: HCT-15 colon -43.4% | HT29 colon 3.68% | SNB-19 CNS -28.5% | U251 CNS -0.0674% | PC-3 prostate 7.51% | SK-MEL-5 melanoma -99.7% | UACC-62 melanoma -73.8% | LOX IMVI melanoma -89.6% | SK-MEL-28 melanoma -3.61%

O=[N+]([O-])c1cc2c(cc1Br)-c1ccccc1C2
inactive: HCT-15 colon 45.3% | HT29 colon 95.9% | SNB-75 CNS 86.5% | U251 CNS 98.5% | PC-3 prostate 91.8% | UACC-62 melanoma 82% | LOX IMVI melanoma 88.8% | SK-MEL-28 melanoma 98.4%

CCCCC(CCCC)(S(=O)(=O)CC)S(=O)(=O)CC
inactive: HCT-15 colon 97.7% | HT29 colon 105% | SNB-75 CNS 98.4% | SNB-19 CNS 105% | PC-3 prostate 91.6% | UACC-62 melanoma 106% | LOX IMVI melanoma 102% | SK-MEL-28 melanoma 115%

Cc1nc2nc(C(F)(F)F)[nH]c2nc1C
inactive: HCT-15 colon 111% | HT29 colon 107% | SNB-75 CNS 85.1% | U251 CNS 102% | PC-3 prostate 104% | UACC-62 melanoma 102% | LOX IMVI melanoma 98.6% | SK-MEL-28 melanoma 102%

COc1ccc(/C=N/OCC(O)CN2CCC(O)CC2)cc1OC1CCCC1 (configuration not stated)
inactive: HCT-15 colon 109% | HT29 colon 104% | SNB-19 CNS 95.9% | U251 CNS 103% | PC-3 prostate 94.7% | SK-MEL-5 melanoma 98.8% | UACC-62 melanoma 103% | LOX IMVI melanoma 105% | SK-MEL-28 melanoma 105%

Cc1nc(NC(=O)COc2cccc(/C=C3\COc4ccccc4C3=O)c2)sc1C
active: HCT-15 colon -63.8% | HT29 colon -100% | U251 CNS -100% | SK-MEL-5 melanoma -81.8% | UACC-62 melanoma -18.9% | LOX IMVI melanoma -94.3% | SK-MEL-28 melanoma -61.2%
inactive: SNB-75 CNS 54.2%

COc1ccc(-n2c(SCc3cc(OC)c(OC)c(OC)c3)nc3ccc(C)cc3c2=O)c(OC)c1
inactive: HCT-15 colon 23.7% | HT29 colon 11.3% | SNB-75 CNS 29.6% | U251 CNS 24.9% | SK-MEL-5 melanoma 17.6% | UACC-62 melanoma 24.3% | LOX IMVI melanoma 31.6% | SK-MEL-28 melanoma 40.8%
active: PC-3 prostate 8.75%

O=S(=O)(Nc1ncccn1)c1ccc(Nc2ccc3nnc(-c4ccncc4)n3n2)cc1
inactive: HCT-15 colon 99.3% | HT29 colon 116% | SNB-19 CNS 99.7% | U251 CNS 102% | PC-3 prostate 102% | SK-MEL-5 melanoma 100% | UACC-62 melanoma 99.1% | LOX IMVI melanoma 95.1% | SK-MEL-28 melanoma 99.1%

CN(C)c1ccc(/C=C(\C#N)c2cc3ccccc3n2C)cc1
inactive: HCT-15 colon 20.6% | HT29 colon 10.3% | SNB-19 CNS 31% | U251 CNS 19.4% | PC-3 prostate 34.4% | SK-MEL-5 melanoma 19.3% | UACC-62 melanoma 38.5% | LOX IMVI melanoma 31.5%

CC(=O)Nc1ccccc1-c1n[nH]c(=O)[nH]c1=O
inactive: HCT-15 colon 102% | HT29 colon 90.7% | SNB-75 CNS 90.3% | U251 CNS 101% | PC-3 prostate 99.4% | UACC-62 melanoma 103% | LOX IMVI melanoma 97.8% | SK-MEL-28 melanoma 104%

COc1ccccc1-n1c(SCc2cc(OC)c(OC)c(OC)c2)nc2ccc(Cl)cc2c1=O
inactive: HCT-15 colon 27.8% | U251 CNS 25.6% | PC-3 prostate 19.6% | UACC-62 melanoma 34.3% | LOX IMVI melanoma 33.2% | SK-MEL-28 melanoma 49.4%
active: HT29 colon 7.69% | SNB-75 CNS -4.26%

COC(=O)c1cc(-c2ccc(C)cc2)n(C(=O)CSc2nc3sc(C(N)=O)c(C)c3c(=O)n2Cc2ccccc2)n1
inactive: HCT-15 colon 98.1% | HT29 colon 115% | SNB-75 CNS 83.3% | U251 CNS 102% | PC-3 prostate 86.1% | SK-MEL-28 melanoma 112%

Nc1ccccc1-c1n[nH]c(=O)[nH]c1=O
inactive: HCT-15 colon 104% | HT29 colon 106% | SNB-75 CNS 89.5% | U251 CNS 94.2% | PC-3 prostate 96.9% | LOX IMVI melanoma 97.8% | SK-MEL-28 melanoma 103%

Cc1ccc(N=c2nc3sc4c(C)ccc(C)c4n3c(N)c2C#N)cc1
inactive: HCT-15 colon 104% | HT29 colon 104% | SNB-75 CNS 92.1% | U251 CNS 96.1% | PC-3 prostate 88% | UACC-62 melanoma 77.9% | LOX IMVI melanoma 99.4% | SK-MEL-28 melanoma 105%
